# PubChem BioAssay (NCATS)
# A number with no mark means an inactive call. Inconclusive results are not listed. Where a call stands in place of a potency, no number is given. Calls of active or inactive are those of the source. Calls come from the whole dose curve; as a rule, active = well fitted curve in the direction sought with a large enough effect; inconclusive = small, poorly fitted or top-dose-only effect, or another doubt; inactive = no such curve, though single readings can be large; an effect the other way counts as inactive or inconclusive.
# What was measured:
# [1] = OV-KATE Cancer Cell Toxicity qHTS against the NCATS CANVASS Library (AID 1347345); note: potency is the fitted concentration of half-maximal effect
# Outline: (§1)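 Step one: seed 1000 cells per well. Step two: incubate 4 h. Step three: add test compounds in 11 concentrations. Step four: culture 72 h, then add CellTiter-Glo and record luminescence after 15min.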
# [2] = HPAF-II Cancer Cell Toxicity qHTS against the NCATS CANVASS Library (AID 1347346); note: nearly all actives have a fitted effect of over 55% in size; note: potency is the fitted concentration of half-maximal effect
# Outline: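 Using 1000 HPAF-II cells per well, we titrated compounds over 11 concentrations for 72 h at 37 degrees C/5% CO2, with bortezomib as control. Cell survival was quantified by CellTiter-Glo luminescence.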
# [3] = U-118MG Cancer Cell Toxicity qHTS against the NCATS CANVASS Library (AID 1347351); note: potency is the fitted concentration of half-maximal effect
# Outline: as §1
# [4] = HEK293 18hr Apoptosis Induction qHTS against the NCATS CANVASS Library (AID 1347357)
# Outline: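 Cells seeded at 500/well in DMEM + 10% FBS. Compounds pinned, 11 concentrations. 18 h, 37 degrees C/5% CO2. Caspase-Glo 3/7 added, 15 min RT dark, luminescence read.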
# [5] = HPAF-II 12hr Apoptosis Induction qHTS against the NCATS CANVASS Library (AID 1347358)
# Outline: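 Twelve-hour compound exposure of HPAF-II cells in DMEM with 10% FBS, then luminescent Caspase-Glo 3/7 detection after 15 min at room temperature; doxorubicin control.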
# [6] = HEK293 24hr Apoptosis Induction qHTS against the NCATS CANVASS Library (AID 1347359)
# Outline: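 Caspase-3/7 activation measured as luminescence from the DEVD-based Caspase-Glo reagent, 15 min at room temperature, following 24-hour compound treatment of HEK293 cells.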
# [7] = HEK293 12hr Apoptosis Induction qHTS against the NCATS CANVASS Library (AID 1347361)
# Outline: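 Cells are seeded, dosed with an 11-point compound series and incubated 12 hours. Caspase-3/7 activity is detected by luminescent DEVD-substrate reagent after 15 minutes at room temperature.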
# [8] = biological target: Luciferin 4-monooxygenase (Photinus pyralis) (UniProt P08659); test: Firefly luciferase counterscreen qHTS: Assay Interference Panel against the NCATS CANVASS Library (AID 1347363); note: series mostly up to about 57 µM
# Sequence of Luciferin 4-monooxygenase (Photinus pyralis) (P08659 whole entry, looked up): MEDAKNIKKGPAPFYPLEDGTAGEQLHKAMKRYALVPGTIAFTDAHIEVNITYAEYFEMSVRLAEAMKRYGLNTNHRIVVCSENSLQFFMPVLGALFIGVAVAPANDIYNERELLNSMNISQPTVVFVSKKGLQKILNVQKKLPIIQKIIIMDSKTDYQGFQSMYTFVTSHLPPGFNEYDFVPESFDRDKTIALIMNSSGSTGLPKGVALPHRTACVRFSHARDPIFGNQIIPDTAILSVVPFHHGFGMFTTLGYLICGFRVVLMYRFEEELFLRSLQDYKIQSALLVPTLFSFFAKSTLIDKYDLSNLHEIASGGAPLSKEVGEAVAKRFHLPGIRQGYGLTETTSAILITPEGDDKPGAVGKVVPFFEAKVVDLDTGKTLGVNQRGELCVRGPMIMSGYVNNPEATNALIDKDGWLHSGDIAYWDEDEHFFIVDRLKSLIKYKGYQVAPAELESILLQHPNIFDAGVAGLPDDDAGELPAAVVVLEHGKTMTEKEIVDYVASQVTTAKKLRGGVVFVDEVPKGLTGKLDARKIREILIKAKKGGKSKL
# Outline: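 Luminescence inhibition readout: compounds (11-point qHTS) sat 15 min at room temperature with substrate mix (0.013 mM luciferin and ATP), then firefly luciferase was added and signal read 5 min later.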
# [9] = KB-3-1 Cancer Cell Toxicity qHTS against the NCATS CANVASS Library (AID 1347366); note: nearly all actives have a fitted effect of over 75% in size
# Outline: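 Luminescence from CellTiter-Glo (10 min, room temperature) measured KB-3-1 viability after 72 hr compound exposure at 37C. Cells were seeded at 500/well and tested in an 11-point series.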
# [10] = MCF7 Cancer Cell Toxicity qHTS against the NCATS CANVASS Library (AID 1347369); note: potency is the fitted concentration of half-maximal effect
# Outline: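 Cells seeded at 500/well, then compound pinned. Plates incubated 72 hr at 37C, 5% CO2. CellTiterGlo added; luminescence read.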
# [11] = J3T Cancer Cell Toxicity qHTS against the NCATS CANVASS Library (AID 1347371); note: potency is the fitted concentration of half-maximal effect
# Outline: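 ATP-based cytotoxicity in canine J3T cells: 72 hr exposure at 37C, 11-point titration, CellTiterGlo luminescent detection.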
# [12] = biological target: Nuclear receptor subfamily 1 group I member 3 (Homo sapiens) (UniProt Q14994); test: qHTS for Constitutive Androstane Receptor (CAR) Antagonist screened against the NCATS CANVASS Library (AID 1347372);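 note: cells stimulated with 50 nM CITCO agonist so inhibition reflects antagonism; series mostly up to about 46 µM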
# Sequence of Nuclear receptor subfamily 1 group I member 3 (Homo sapiens) (Q14994 whole entry, looked up): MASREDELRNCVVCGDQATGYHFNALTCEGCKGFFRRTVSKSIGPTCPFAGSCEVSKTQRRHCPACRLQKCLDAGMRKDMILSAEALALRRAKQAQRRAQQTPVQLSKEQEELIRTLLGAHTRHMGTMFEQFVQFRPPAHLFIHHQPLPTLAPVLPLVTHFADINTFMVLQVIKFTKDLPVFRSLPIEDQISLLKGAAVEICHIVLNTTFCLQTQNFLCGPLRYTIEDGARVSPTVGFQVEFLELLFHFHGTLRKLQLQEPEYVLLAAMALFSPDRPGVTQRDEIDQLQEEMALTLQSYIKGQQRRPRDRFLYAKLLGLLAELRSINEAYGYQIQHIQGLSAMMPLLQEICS
# Outline: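 Antagonist mode: compound added alongside 50 nM CITCO to HepG2-hCAR-CYP2B6 reporter cells, 24hr at 37C. Viability by CellTiter-Fluor fluorescence, then CAR-driven luciferase by ONE-Glo luminescence.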
# [13] = biological target: Nuclear receptor subfamily 1 group I member 3 (Homo sapiens) (UniProt Q14994); test: qHTS for Constitutive Androstane Receptor (CAR) Agonist screened against the NCATS CANVASS Library (AID 1347373);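 note: every well also contained 1.5 µM PK11195 alongside the test compound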
# Outline: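 In an 11-point concentration series, compounds were incubated 24hr with HepG2 cells carrying hCAR and a CYP2B6-2.2kb reporter, with PK11195 at 1.5uM final. A CellTiter-Fluor viability read preceded the ONE-Glo luminescence read.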
# [14] = qHTS for Hypoxia signaling pathway (HIF-1) agonists against the NCATS CANVASS Library (AID 1347375)
# Outline: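 An HRE-beta-lactamase ME-180 line is exposed for 17 h to an 11-point compound series, then read by CCF4-AM FRET. Cytotoxicity is measured in parallel in the same wells with CellTiter-Glo, and autofluorescence is checked separately.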
# [15] = 10-beta competent E. coli microbial cell viability qHTS against the NCATS CANVASS Library (AID 1347376); note: series mostly up to about 46 µM
# Outline: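 Overnight 37C exposure of 10-beta E. coli (0.2 OD) to an 11-point concentration series; ATP-based luminescence after 20 min room-temperature reagent incubation; daunomycin as control.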
# [16] = qHTS for H2AX Agonists against the NCATS CANVASS Library (AID 1347378);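 note: phospho-H2AX S139 level in CHO-K1 lysates by TR-FRET emission ratio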; note: potency is the fitted concentration of half-maximal effect
# Outline: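 CHO-K1, 1000 cells/well, o/n 37C; cpd several conc, 3 hr 37C, 0.76% DMSO; lyse 30 min RT; cryptate anti-pH2AX(S139) + d2 anti-H2AX, 24 hr RT; HTRF 665/620.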
# [17] = Inflammasome Signaling qHTS Counterscreen: IL-1-beta AlphaLISA counterscreen against the NCATS CANVASS Library (AID 1347381);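 note: cell-free check with purified IL-1β in medium and no THP-1 cells; series mostly up to about 57 µM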
# Outline: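 Here, no cellular stimulation occurs; compounds in an 11-point series meet 4 pg purified IL-1-beta directly. Bead-based AlphaLISA detection follows (1 h acceptor/antibody, then 30 min donor, dark, room temperature), with excitation at 680 nm.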
# [18] = Cytotoxicity qHTS for assessment of Hepg2 cells membrane integrity screened against the NCATS CANVASS Library (AID 1347387)
# Outline: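 Membrane damage in HepG2 monolayers was estimated from released LDH, measured with CytoTox-ONE (ex 560/em 590 nm), after 5 hr treatment across 0.59 nM - 46 uM final.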
# [19] = qHTS for inhibitors of Wild type Zika virus screened against the NCATS CANVASS Library (AID 1347396);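 note: ATP luminescence of surviving cells so rescue from viral cell killing; series mostly up to about 46 µM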
# Outline: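 Using ATP-based luminescence (CellTiter Glo), this screen scores rescue of Vero 766 cells from wild-type Zika killing at 72 h post-infection. Compounds are tested in a concentration series.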
# [20] = Viability qHTS for inhibitors of the SERCaMP assay screened against the NCATS CANVASS Library (AID 1347400); note: nearly all actives have a fitted effect of over 70% in size; note: potency is the fitted concentration of half-maximal effect
# Outline: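 Measures loss of viability in SERCaMP reporter SH-SY5Y cells treated for 48 h with compounds; luminescent ATP detection by CellTiter-Glo.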
SMILES,Potency [1],Potency [2],Potency [3],Potency [4],Potency [5],Potency [6],Potency [7],Potency [8],Potency [9],Potency [10],Potency [11],Potency [12],outcome [13],Potency [14],outcome [15],Potency [16],outcome [17],outcome [18],Potency [19],Potency [20]
CO[C@@H]1[C@H](O)[C@@H](C)O[C@@H](OC[C@H]2/C=C/C=C/C(=O)C(C)C[C@H](C)C(O[C@@H]3O[C@H](C)CC4(OC(=O)O[C@@H]4C)C3O)[C@@H](C)/C=C/C(=O)OC2C)[C@@H]1OC (some centres not stated),inactive,inactive,inactive,inactive,inactive,inactive,inactive,inactive,inactive,inactive,inactive,inactive,inactive,inactive,inactive,inactive,inactive,inactive,inactive,inactive
CCCCCCC[C@@H](C/C=C/CCC(=O)NCCc1c[nH]c2ccccc12)OC,inactive,inactive,inactive,inactive,inactive,inactive,inactive,inactive,inactive,inactive,inactive,inactive,inactive,inactive,–,inactive,inactive,inactive,–,inactive
C=C1C[C@@]23C=CC(=O)[C@@](C)(CCC(=O)Nc4c(O)ccc(C(=O)O)c4O)C2C[C@@H]1C(O)C3 (some centres not stated),inactive,inactive,inactive,inactive,inactive,inactive,inactive,inactive,inactive,inactive,inactive,inactive,inactive,inactive,inactive,inactive,inactive,inactive,inactive,inactive
C[C@@H]1C(=O)[C@]23CC[C@H]1C[C@]21O[C@H]2C(C)(C)C=CC(=O)[C@]23COC1=O,inactive,inactive,inactive,inactive,inactive,inactive,inactive,inactive,inactive,inactive,inactive,inactive,inactive,inactive,inactive,inactive,inactive,inactive,inactive,inactive
C=C1C(=O)O[C@H]2C[C@H](C)[C@@H]3CC(=O)C(C)=C3[C@H](O)[C@H]12,13.3 µM (active),13.3 µM (active),18.8 µM (active),–,inactive,inactive,–,inactive,–,18.6 µM (active),23.5 µM (active),–,inactive,–,inactive,17.2 µM (active),inactive,–,inactive,21.4 µM (active)
C[C@]12CC[C@]3(C1)[C@H](CC2=O)CC(OC(=O)c1ccccc1)[C@H]1[C@@](CO)(C(=O)O)CCC[C@@]13C (some centres not stated),inactive,inactive,inactive,inactive,inactive,inactive,inactive,inactive,inactive,inactive,inactive,inactive,inactive,inactive,inactive,inactive,inactive,inactive,inactive,inactive
